Screens (PubChem)
DAX1 inh-1 = blocks DAX1 repression of SF-1 activated StAR promoter; HEK293T StAR-luciferase reporter, SF-1/DAX-1 repression relief; inhibition, % at 6.8 µM; hit rate 1.1% among 370,000; AID 652010;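 active = inhibition above the mean over all tested compounds plus 3 SD, cut at about 3.6% in these data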;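 also: 0% = DAX-1 cells with DMSO and 100% = cells lacking DAX-1 with DMSO; higher inhibition means more luminescence from relief of DAX-1 repression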
hgDAF12 agonist = activates the H. glycines DAF-12 receptor ligand-binding domain. HEK293 GAL4-hgDAF12 UAS-luciferase reporter, agonist luminescence; normalized to butyrate control. hit rate 1.8% among 370,000. activation, % at 6.8 µM;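 active = activation above a cutoff set at the mean of all screened compounds plus 3 SD, cut at about 10% in these data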;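 also: 0% = DMSO wells and 100% = sodium butyrate wells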
ssDAF12 agonist = S. stercoralis DAF-12 activation, primary screen; HEK293 ssDAF-12/GRIP1 lit1-tk-luc reporter, luminescence; % of 3 µM dafachronic acid response; activation, % at 6.8 µM; hit rate 1% among 370,000; AID 652126;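 active = activation above the mean over all tested compounds plus 3 SD, cut at about 0.9% in these data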;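 also: 0% = DMSO-only wells and 100% = 3 µM delta7-dafachronic acid wells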
DAX1 inh-2 = inhibitors of human orphan nuclear receptor DAX1 (NR0B1); P51843; HEK293 Gal4-DAX1 luciferase reporter, luminescence; inhibition, % at 6.75 µM; hit rate 0.99% among 340,000; AID 504766;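 active = inhibition above the mean over all tested compounds plus 3 SD, cut at about 4.2% in these data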;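 also: 0% = DAX1-transfected cells with DMSO and 100% = empty-vector control cells with DMSO; inhibition shows as a rise in luminescence from relieved DAX1 repression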
NR1D1 modulator = modulates human Rev-erb alpha binding to DNA; Rev-erbα–FITC-DNA binding, fluorescence polarization, 90 min; activity, % at 10 µM; hit rate 0.79% among 370,000;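 active = activity above about 14%, limit read from the data; passing the limit was not always enough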;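 also: 0% = DMSO wells with 35 nM protein and 100% = DMSO wells with 750 nM protein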
Target sequence (P20393 whole entry, looked up): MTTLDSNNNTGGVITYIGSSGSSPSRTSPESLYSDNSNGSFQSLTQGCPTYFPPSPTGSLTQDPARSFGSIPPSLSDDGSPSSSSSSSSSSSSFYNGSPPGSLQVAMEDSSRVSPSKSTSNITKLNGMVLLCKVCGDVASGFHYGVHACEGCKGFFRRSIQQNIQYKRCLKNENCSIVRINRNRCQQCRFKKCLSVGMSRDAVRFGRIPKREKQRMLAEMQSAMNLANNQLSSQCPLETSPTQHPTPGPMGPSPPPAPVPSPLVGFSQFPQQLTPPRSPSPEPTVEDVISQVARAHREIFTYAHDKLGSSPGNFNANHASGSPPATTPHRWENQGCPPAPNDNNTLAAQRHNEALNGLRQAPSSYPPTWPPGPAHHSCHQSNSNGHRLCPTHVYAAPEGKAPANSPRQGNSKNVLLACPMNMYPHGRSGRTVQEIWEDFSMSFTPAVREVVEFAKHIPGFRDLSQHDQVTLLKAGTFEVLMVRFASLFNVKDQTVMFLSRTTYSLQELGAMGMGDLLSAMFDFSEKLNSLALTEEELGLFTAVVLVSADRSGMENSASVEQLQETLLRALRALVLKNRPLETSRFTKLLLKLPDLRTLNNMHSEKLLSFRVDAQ
hcDAF12 agonist = activates DAF-12 receptor from parasite H. contortus; HEK293 hcDAF-12 lit1-tk-luc reporter, luminescence; 0% DMSO, 100% Δ7-dafachronic acid; activation, % at 6.8 µM; hit rate 1.4% among 370,000;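 active = activation above the mean of all tested compounds plus 3 SD, cut at about 5.5% in these data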;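 also: 100% = response to 3 µM Δ7-dafachronic acid high control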
* marks the source's active call; other numbers are inactive results; · = not tested or not shown. This is a sample that favours compounds with a hit; in the whole collection about 4.8% have one here.

SMILES | DAX1 inh-1 | hgDAF12 agonist | ssDAF12 agonist | DAX1 inh-2 | NR1D1 modulator | hcDAF12 agonist
COCCn1c(SCC(=O)c2c[nH]c3ccccc23)nnc1-c1ccncc1 | · | · | · | 0 | · | ·
CC(C)CN1CN2Cc3cc(F)ccc3C2CS1(=O)=O (stereo not given) | -1 | 1 | 0 | · | -1 | 2
COc1ccc(CNC(=O)C2CCCN(c3nc4ccccc4o3)C2)cc1 (stereo not given) | -1 | 1 | -1 | · | 3 | -1
C=CCOC(=O)N[C@@H](c1coc2ccccc2c1=O)[C@@H](C)/C=C/CC(=O)OC | 0 | 1 | -1 | · | -2 | -1
O=C(O)c1oc2ccc(Br)cc2c1-n1cccc1 | 0 | 0 | -1 | 7.0* | 6 | 1
CCCC(=O)Nc1nnc(SCC(=O)Nc2ccc3c(c2)OCCO3)s1 | 0 | -2 | 1.5* | 0 | 1 | -2
CCOC(=O)c1nn(-c2ccc(F)cc2)cc1O | 2 | 10 | -1 | 1 | -5 | 5
O=C(Nc1ccc(Br)cc1F)c1ccc2c(c1)OCCO2 | 3 | 11* | 1 | -1 | -6 | 4
C#CCN1CC(N(C)CCOC(=O)CC2C=CCC2)CS1(=O)=O (stereo not given) | 1 | 2 | -1 | · | 4 | -1
O=C(OCc1cn(Cc2ccc(F)cc2)nn1)N1CCOCC1 | 0 | 1 | -1 | · | -5 | 3
CC1=[N+](CC(=O)c2ccccc2)CCn2cccc21 | 2 | 9 | 1.0* | · | 0 | 4
C=CCOC(=O)N[C@@H](c1cccc(OC)c1)[C@@H](C)/C=C/CC(=O)O | 0 | -3 | -1 | · | -4 | 0
CC(C)c1ccc(NC(=O)c2ccccc2NC(=O)C2CCCCC2C(=O)O)cc1 (stereo not given) | 2 | 9 | 1 | 5.4* | 2 | 0
CCOC(=O)N1CCN(C(=O)C[C@@H]2C[C@@]3(C(=O)OC)CC(C)(C)CC=C3N(Cc3ccccc3)C2=O)CC1 | 1 | 3 | -1 | · | 4 | 0
COc1cccc(C(=O)OCC(=O)c2c[nH]c3ccccc23)c1O | 0 | 4 | 1.9* | 1 | 3 | 5
C/C(=N\NC(=O)c1ccc(C)cc1C)c1ccc2c(c1)OCO2 | 1 | 7 | 1.3* | 2 | -3 | 2
Cn1c(C(=O)NCCN2CCOCC2)cc2c(=O)n(C)c3ccccc3c21 | 0 | 7 | -2 | 2 | 2 | 1
O=C(Cc1c[nH]c2ccccc12)Nc1nc2ccccc2[nH]1 | 1 | 6 | 1.9* | 2 | -4 | 3
CCN(CC)CC(O)CN1C(=O)NC(C)(C)C1=O (stereo not given) | -1 | 1 | -1 | 4.3* | -1 | -2
CCOC(=O)C(C)(C)Sc1nc2c(cnn2-c2ccc(F)cc2)c(=O)[nH]1 | 0 | -5 | -1 | 1 | -2 | -1
Nc1c(-c2ccc(Cl)cc2)cnc2c(-c3ccc(F)cc3)cnn12 | 2 | 13* | 1 | 5.0* | 3 | 5
CCN(C(=O)CCc1cn(CC)c2ccccc12)c1ccc(Oc2cccnc2)cc1 | 3.6* | 11* | 0 | · | 1 | -1
O=C(Nc1cccc(S(=O)(=O)N2CCCCCC2)c1)c1ccc2ccccc2n1 | 2 | 5 | 0 | 1 | 5 | 6.4*
COC(=O)CSc1nnc(-c2ccc(NS(=O)(=O)c3c(C(C)C)cc(C(C)C)cc3C(C)C)cc2)o1 | 1 | 0 | -2 | · | -1 | 0
CN(C)c1ccc(N(C)C)c(C(O)(c2ccccc2)c2ccccc2)c1 | 0 | -1 | -2 | · | 1 | -1
SMILES | DAX1 inh-1 | hgDAF12 agonist | ssDAF12 agonist | DAX1 inh-2 | NR1D1 modulator | hcDAF12 agonist
C=CCN1[C@@H](C)COc2cccc(N3CCSCC3)c2S1(=O)=O | 0 | -1 | -2 | · | 0 | -1
Cc1cc(=O)[nH]c2ccc(S(=O)(=O)Nc3ccccc3)cc12 | 0 | 0 | 0 | 4.2* | 12 | 1
CCOC(=O)[C@@]12CCC3=C1N(CCC3)C(=O)[C@H](CC(=O)N1CCOCC1)C2 | -1 | -3 | -1 | · | -1 | -1
CCOC(=O)C1(Cc2ccc(OC)cc2)CCN(C(=O)c2cc3ccccc3[nH]2)CC1 | 1 | 3 | 0.9* | 1 | -3 | 3
C=CC(C)N1C(=O)S/C(=C\c2ccc(N3CCOCC3)cc2C)C1=O (stereo not given) | 1 | 7 | -1 | 2 | 4 | 1
CCC(C)N(C(=O)Cn1nc(Cc2ccncc2)c2ccccc2c1=O)C(C)CC (stereo not given) | 0 | -2 | -1 | · | -9 | -1
COc1ccccc1C=NN=Cc1ccccc1OC | -1 | 1 | 1.1* | 0 | 6 | 2
CCOc1ccc(C(Nc2cccnc2)c2cc(Cl)c3cccnc3c2O)cc1 (stereo not given) | -2 | -10 | -1 | -1 | -15 | -2
CCCn1cc(C(=O)Nc2ccc(Oc3cccnc3)cc2)c2ccccc21 | -1 | 1 | -1 | · | 6 | 0
Cc1ccc(-c2onc3ccc(C=O)cc23)cc1 | 1 | 13* | 0 | -3 | 0 | 0
COc1ccc(/C=C2\SC(=S)N(CCC(=O)Nc3ccccc3C(=O)O)C2=O)cc1 | 0 | -2 | -1 | -1 | -12 | -3
CN(C)C(=S)NC(=S)Nc1ccc2ccccc2c1 | 3 | 17* | 1.3* | 0 | -12 | 12*
COCCN(CCOC)S(=O)(=O)c1ccc(C(=O)Nc2nc(-c3ccccc3)c(C(=O)c3ccccc3)s2)cc1 | 0 | 0 | -2 | 0 | 2 | 0
COC(=O)[C@]12C[C@H](CC(=O)NCc3cccs3)C(=O)N(Cc3ccc(Cl)cc3Cl)C1=C[C@H](C(C)C)O[C@@H]2C1CC1 | 0 | 1 | -2 | · | 6 | 0
CC(C)=CCN1CCN(Cc2c[nH]c3ccccc23)CC1CCO (stereo not given) | 0 | 3 | 0.9* | 0 | 1 | 3
CCN(c1cccc(C)c1)C(C(=O)Nc1ccc(OC)cc1)c1cc2c(cc1[N+](=O)[O-])OCO2 (stereo not given) | 0 | 0 | -1 | 1 | -1 | 0
Cc1cc2c(s1)c1cnn(Cc3cc(F)ccc3F)c(=O)c1n2C | · | -2 | -2 | · | 15 | -1
CCOc1ccc(N(C(=O)CNC(=O)c2ccco2)C(C(=O)NC2CCCC2)c2cccnc2)cc1 (stereo not given) | 1 | 4 | -1 | 5.9* | -5 | 1
CCOC1=C2CN(S(=O)(=O)c3ccc(C)cc3)[C@@H](c3ccc(CC)cc3)C[C@H]2[C@H]2C(=O)N(c3ccccc3)C(=O)[C@H]2C1 | -2 | -1 | -2 | · | -1 | 2
O=C(Nc1nc2ccc(Cl)cc2s1)c1ccc(Br)o1 | 1 | 6 | -1 | 1 | -5 | 0
Cc1cc2sc3ccccc3c(=O)c2c(C)c1O | 2 | 9 | 1.1* | 0 | 1 | 4
CC(=O)NC(Cc1ccc2c(c1)OCO2)C(=O)N1CCCC1 (stereo not given) | 0 | 1 | -1 | · | -2 | -1
O=C(CSc1nnc(Cc2cc(=O)[nH]c(=O)[nH]2)n1-c1ccc(F)cc1)N1CCCCC1 | 0 | 6 | 0 | 7.9* | -4 | -1
C=CS(=O)(=O)N(Cc1ccc(F)cc1)C(=C)C(=O)OC | -6 | -9 | -2 | · | -8 | -3
O=C(Cc1nnc(NC(=O)Nc2ccc(F)cc2)s1)Nc1ccccc1 | 0 | -4 | 1.1* | 1 | 8 | -1
